A selection: hits, their analogues and other compounds. The true share with any hit is near 31%.
CYP2C19 act: human CYP2C19 activators, primary screen, biochemical, luminescence. AID 1025, 2008. Cytochrome P450 2C19 (Homo sapiens), P33261. activation factor at 5 µM. 96,000 tested, under 10 active. recombinant CYP2C19, luciferin-H EGE luminescence; hits give high values; 0 = fully inhibited enzyme, 1 = untreated enzyme;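 active = activation factor of at least 2 at 5 µM in the primary screen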
CYP2C9 inh: blockers of cytochrome P450 2C9 activity – biochemical, luminescence, ADME assay, primary screen | CYP2C9 Supersomes, luciferin-H conversion | P11712 | inhibition, % at 5 µM | 20% of 96,000 active;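 active = blocking of liver enzyme CYP2C9 beyond about 50% at 5 µM, limit read from the data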
Target sequence (P11712 whole entry, looked up): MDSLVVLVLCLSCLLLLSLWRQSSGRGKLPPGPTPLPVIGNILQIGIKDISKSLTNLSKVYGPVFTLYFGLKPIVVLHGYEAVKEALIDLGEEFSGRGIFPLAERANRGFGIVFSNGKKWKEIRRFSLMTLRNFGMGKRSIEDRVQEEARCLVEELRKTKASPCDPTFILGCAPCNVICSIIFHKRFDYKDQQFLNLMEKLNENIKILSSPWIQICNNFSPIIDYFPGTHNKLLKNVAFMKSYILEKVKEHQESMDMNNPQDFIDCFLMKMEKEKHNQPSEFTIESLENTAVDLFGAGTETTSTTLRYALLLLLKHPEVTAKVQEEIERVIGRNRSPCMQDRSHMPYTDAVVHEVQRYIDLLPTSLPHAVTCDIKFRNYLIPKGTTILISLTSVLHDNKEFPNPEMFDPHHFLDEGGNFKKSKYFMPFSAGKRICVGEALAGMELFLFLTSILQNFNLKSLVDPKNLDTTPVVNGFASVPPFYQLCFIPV
CYP2C9 act: human CYP2C9 activators, primary screen, biochemical, luminescence; Cytochrome P450 2C9 (Homo sapiens), P11712; recombinant CYP2C9, luciferin-H conversion; hits give high values; factor 1 = untreated enzyme, 0 = blocked; activation factor at 5 µM; 1.4% of 96,000 active; AID 1024, 2008;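 active = activation factor of 2 or more for CYP2C9 at a 5 µM dose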
PLAP act: PLAP enzyme activators, biochemical, luminescence, HTS | Alkaline phosphatase, placental type (Homo sapiens), P05187 | purified PLAP enzyme, luminescent substrate read-out; hits give high values | activation fold at 20 µM | 1.2% of 96,000 active; in the data active = activation fold above about 2
CYP2C19 inhib: blockers of cytochrome P450 2C19 activity – biochemical, luminescence, ADME assay, primary screen | 21% of 96,000 active | inhibition, % at 5 µM | P33261 | CYP2C19 Supersomes, luciferin-H EGE luminescence, 30 min;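 active = CYP2C19 inhibition above a set limit at 5 µM in the primary screen, cut at about 50% in these data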
Each line names hits and unclear results; the compound was inactive in the other large screens.

O=C(C1CCCCN1S(=O)(=O)c1ccc(F)cc1)N1CCN(c2ccccc2F)CC1 (stereo not drawn)	none
O=C(CCCn1nnc(-c2cccnc2)n1)c1ccc(F)cc1	CYP2C9 inh 53, CYP2C19 inhib 76
N#Cc1cn(CC(=O)NCCc2c[nH]c3ccccc23)c2ccccc12	CYP2C9 inh 66, CYP2C19 inhib 50
CC(OC(=O)C1CCN(S(=O)(=O)c2ccc(Cl)cc2)CC1)C(=O)N1CCc2ccccc21 (stereo not drawn)	CYP2C19 inhib 66
O=C(Cn1c(=O)oc2cc(S(=O)(=O)N3CCCC3)ccc21)N1CCN(c2ccccc2)CC1	none
COc1ccc(C)cc1S(=O)(=O)N1CCC(C)CC1	none
O=C(NC1CCN(Cc2ccccc2)CC1)C1CCN(S(=O)(=O)c2cccc3cccnc23)CC1	CYP2C9 act 2.9
O=C(CSc1nnc(-c2ccco2)n1CC1CCCO1)N1CCCCC1 (stereo not drawn)	CYP2C19 inhib 52
COc1ccc(CNC(=O)C2CSC(=O)C2)cc1 (stereo not drawn)	none
Cn1c(SCC(=O)N2CCc3ccccc32)nnc1C1CC1	CYP2C19 inhib 76
Cc1ccc(CSCc2nnc(SCC(=O)N3CCN(c4ccccc4)CC3)n2C)cc1	CYP2C9 inh 78.4, CYP2C19 inhib 59.7
Cc1c(-c2ccc(F)cc2)nc(N)c(C#N)c1-c1cccs1	none
COC(=O)c1cc(NC2c3ccccc3C(=O)N2CCN2CCOCC2)cc(C(=O)OC)c1 (stereo not drawn)	CYP2C19 inhib 98.0
Cc1ccc2c(c1)NCC(C(=O)NC1CCCCC1)O2 (stereo not drawn)	CYP2C19 inhib 59
CCCCN(C)C(=O)c1oc2ccc(S(=O)(=O)N3CCCCCC3)cc2c1C	CYP2C9 inh 56
Cc1cccc(OCc2nc3ccccc3c(=O)n2N)c1	none
CCOC(=O)c1c(C)[nH]c(C)c1C(=O)CSc1nnnn1-c1ccccc1	CYP2C9 inh 88, CYP2C19 inhib 99
CC(=O)/C=C(\C)NCCNc1c(F)c(F)c(CO)c(F)c1F	CYP2C19 inhib 79
O=C(OCC(=O)N(C1CCCCC1)C1CCCCC1)c1ccncc1	CYP2C9 inh 65, CYP2C19 inhib 99
O=C1CN(C(=O)c2ccco2)C(c2ccccc2)c2cc(Cl)ccc2N1 (stereo not drawn)	CYP2C9 inh 71, CYP2C19 inhib 59
O=C(CCc1ccccc1)Nc1ccncc1	CYP2C9 inh 83, CYP2C19 inhib 86
COc1cc2nc(CN3C(=O)c4ccccc4C3=O)oc(=O)c2cc1OC	none
CCOC(=O)N1CCC(NC(=O)CS(=O)Cc2nc(-c3ccc(OC)c(OC)c3)oc2C)CC1 (stereo not drawn)	none
CC(C)(C)SCCNC(=O)COc1ccc(Cl)cc1	none
COc1ccc(NCc2nnc(SCC(=O)N3CCCc4ccccc43)n2C)cc1	none
CC1CCN(C(=O)CSc2nc3ccccc3s2)CC1	CYP2C9 inh 63, CYP2C19 inhib 57
COc1ccccc1N(CC(=O)Nc1ccccc1C(=O)NC(C)C)S(C)(=O)=O	none
Cc1[nH]c2ccccc2c1C(c1ccccn1)N1CCC(C)CC1 (stereo not drawn)	none
Nc1nc(CN2CCCCCC2)nc(Nc2ccccc2)n1	none
Cc1cccc(N2CCN(C(=O)Cc3ccc(Br)cc3)CC2)c1C	CYP2C19 inhib 70
O=[N+]([O-])c1ccc(Cl)c(C2Nc3cccc4cccc(c34)N2)c1	none
CCCC1S/C(=N/N=C/c2ccc(C)cc2)N(Cc2ccc(OC)cc2)C1=O (stereo not drawn)	none
O=C(O)CCC(=O)CCC(=O)c1ccccc1	none
O=C(Nc1nnc(C2CC2)s1)c1cccc(S(=O)(=O)N2CCc3ccccc32)c1	none
OC(C#Cc1ccccn1)c1cccs1 (stereo not drawn)	none
CCOC(=O)C(Cc1ccc(NC(=O)/C(=C/c2ccc(OC(C)=O)cc2)NC(C)=O)cc1)N1C(=O)c2ccccc2C1=O (stereo not drawn)	CYP2C9 inh 60
CCOC(=O)N1CCN(S(=O)(=O)c2ccc(C(=O)Nc3nc4ccccc4s3)cc2)CC1	none
Cc1ccc(Cl)cc1N1CCN(C(=O)C2CCN(c3nnc(-n4cccc4)s3)CC2)CC1	CYP2C9 inh 85
CCCc1cc(=O)[nH]c(SCc2cc(C(=O)OC)c(C)o2)n1	CYP2C9 inh 87, CYP2C19 inhib 77
Nc1ccc2oc(=O)c3ccccc3c2c1	CYP2C19 inhib 59
CC(C)(C)c1cc(C(C)(C)C)cc(S(=O)(=O)CCc2ccccn2)c1	none
NC(=O)CNC(=O)[C@@H]1CC2(CC(c3ccc(Cl)cc3)=NO2)CN1C(=O)c1ccc(Br)cc1 (stereo partly drawn)	none
CCC(=O)NCCc1nc2cc(NC(=O)c3ccccc3OC)ccc2n1C	none
O=c1cc(NC2CCCCCC2)[nH]c(=O)[nH]1	none
CCOC(=O)N1CCN(C(=O)CN2C(=O)CC(C)(C)S(=O)(=O)c3ccccc32)CC1	CYP2C19 inhib 55
CS(=O)c1ccccc1-c1nc(-c2cc(C(F)(F)F)cc(C(F)(F)F)c2)no1 (stereo not drawn)	none
Cc1ccc(CN2CCNC2=O)cc1	none
COC(=O)CN(n1cnnc1)S(=O)(=O)c1ccccc1	none
O=C(OCn1ncc(Br)c(Br)c1=O)c1c(F)cccc1F	CYP2C19 inhib 83
CC(C)CN(CC(C)C)C(=O)CS(=O)(=O)Cc1ccccc1	CYP2C19 inhib 62
Cc1cc2cc3c(cc2nc1SCC(=O)Nc1nc(C)c(C)s1)OCO3	none
CSc1nnc(-c2cnccn2)n1CCCN1CCCC1=O	none
O=C(Nn1c(O)c(C=C2N=c3ccccc3=N2)sc1=S)c1cccc(Cl)c1	none
O=C(NCCCc1ccccc1)c1cnc2n(c1=O)CCS2	CYP2C19 inhib 83.2
COc1cc(S(=O)(=O)NCc2cccnc2)ccc1F	CYP2C19 inhib 83
O=C(CCCn1c(SCC(=O)c2ccc(Cl)cc2)nc2ccccc2c1=O)NCc1ccco1	CYP2C9 inh 54
CCOC(=O)c1c(C)[nH]c(C(=O)OCC(=O)N2CC(C)OC(C)C2)c1C (stereo not drawn)	none
CC(C)(C)NC(=O)CSc1ncnc2c1nnn2Cc1ccccc1Cl	none
CCOC(=O)Cn1c2ccccc2c2nc3ccccc3nc21	CYP2C19 inhib 58
C=CCNC(=O)c1ccccc1NS(=O)(=O)c1ccc(SC)cc1	CYP2C19 inhib 97.3
CCOC(=O)c1cccnc1SCC(=O)N(CC)c1cccc(C)c1	CYP2C19 inhib 65
O=C(Nc1ccccc1)OC(CN1CCCCC1)C(F)(F)F (stereo not drawn)	none
O/N=C/c1cccn1-c1ccc(O)cc1	CYP2C9 act 3
CCCC(=O)N1CCN(c2ccc(NC(=O)c3ccco3)cc2)CC1	none
CCn1c(SCC(=O)Nc2nc(C)c(C)s2)nnc1-c1cccnc1	none
